Whole data set: some 110,000 compounds, median “z-score” near -0.1, cut for the highest 2% near 2. The list comes from a sample in which the highest values are over-represented; it also holds similar structures and randomly drawn compounds. Calls of active or inactive are those of the source.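 The calls were made as follows: active = z-score in the third read window above 3 or below -3; inactive = the rest.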

The target in the assay is Metabotropic glutamate receptor 8 (Rattus norvegicus) (UniProt P70579). The experiment in a line: rat mGluR8 modulators via GIRK flux, primary screen, cell-based, thallium flux, HTS (AID 488969). The note with it: HEK293 rat mGluR8, GIRK (G protein-gated inwardly rectifying potassium channel) thallium flux, FluoZin2; at 10 µM; stronger effect = higher value; submaximal glutamate (EC20) added with thallium.
Metabotropic glutamate receptor 8 (Rattus norvegicus), sequence (P70579 whole entry, looked up): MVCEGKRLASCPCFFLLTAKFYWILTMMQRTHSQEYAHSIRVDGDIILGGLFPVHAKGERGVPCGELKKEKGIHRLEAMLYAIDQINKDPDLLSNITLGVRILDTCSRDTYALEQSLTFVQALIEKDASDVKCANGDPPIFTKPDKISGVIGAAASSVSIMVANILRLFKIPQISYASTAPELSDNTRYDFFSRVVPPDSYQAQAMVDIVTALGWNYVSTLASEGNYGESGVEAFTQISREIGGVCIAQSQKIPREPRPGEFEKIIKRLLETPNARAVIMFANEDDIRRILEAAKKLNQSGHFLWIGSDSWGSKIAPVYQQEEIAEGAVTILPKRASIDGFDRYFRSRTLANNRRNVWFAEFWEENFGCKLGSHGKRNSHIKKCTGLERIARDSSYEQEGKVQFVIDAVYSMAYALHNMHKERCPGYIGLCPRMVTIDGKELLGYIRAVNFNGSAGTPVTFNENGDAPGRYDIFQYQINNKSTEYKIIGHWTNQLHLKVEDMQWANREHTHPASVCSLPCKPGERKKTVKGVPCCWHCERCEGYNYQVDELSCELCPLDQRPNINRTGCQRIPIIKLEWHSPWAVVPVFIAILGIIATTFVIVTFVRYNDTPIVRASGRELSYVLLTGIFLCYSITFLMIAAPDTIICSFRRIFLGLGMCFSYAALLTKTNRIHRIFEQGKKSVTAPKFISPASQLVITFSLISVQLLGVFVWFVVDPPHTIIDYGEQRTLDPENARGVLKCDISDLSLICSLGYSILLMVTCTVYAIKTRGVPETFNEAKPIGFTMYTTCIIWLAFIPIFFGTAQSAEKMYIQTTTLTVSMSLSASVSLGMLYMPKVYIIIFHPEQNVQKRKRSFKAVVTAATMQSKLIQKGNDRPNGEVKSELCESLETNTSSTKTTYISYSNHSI
On to `CCOC(=O)C1C(=O)CC(C)(O)C(C(=O)OCC)C1c1ccc(OC)cc1` (stereo not drawn), for which the z-score was -0.0838.

`Nc1ncn(C23CC4CC(CC(C4)C2)C3)n1` displayed a z-score of -0.106.

In turn, `CC(CCc1ccccc1)NC(=O)Cc1ccc([N+](=O)[O-])cc1` (stereo not drawn) gave a z-score of -1.51.

`Cc1ccc2cc(CN(CCN3CCCC3)C(=O)Nc3ccc(F)cc3)c(=O)[nH]c2c1C` displayed a z-score of 2.05.

In the case of `CCn1cnc2sc(C(=O)Nc3ccc4c(c3)OCO4)c(C)c2c1=O`, the z-score was -0.145.

On to `CC(=O)C1=C(C)NC(SCc2ccc(C#N)cc2)=C(C#N)C1c1ccco1` (stereo not drawn), for which the z-score is 5.85 (active).

On to `O=C(NCc1ccccn1)c1cc(-c2ccccc2)nc2ccccc12`, for which the z-score was -0.314.

Consider `CCCCC(=O)Nc1nc2ccc3nc(C)sc3c2s1`, for which the z-score was -0.125.

With `CCn1nnc(NC(=O)c2cccnc2Cl)n1`, the z-score is -0.48.

As for `O=C(Nc1ccncc1)c1cccc(F)c1`, the z-score was 0.415.

As for `Cc1cc(C)nc(SC2CCOC2=O)n1` (stereo not drawn), the z-score is -0.0163.

Compound `Cn1c(N)c(C(=O)CCl)c(=O)n(C)c1=O` showed a z-score of 0.0911.

Turning to `CC(C)n1c(-c2ccccc2F)n[nH]c1=S`, the z-score amounted to 0.0711.

Take `CC(CN1CCCCC1)OC(=O)c1ccc(Cl)cc1Cl` (stereo not drawn): the z-score worked out at 2.27.

As for `O=C(Nc1ccc(CN2CCOCC2)cc1)c1cc2ccccn2n1`, the z-score is 4.59 (active).

Compound `COC(=O)C1CCN(C(=O)COc2cc3sc(C)nc3c3sccc23)CC1` displayed a z-score of -1.34.

With `CCCCC(=O)Nc1ccc(NC(=O)C2CC2)nc1`, the z-score was 0.252.

`O=C(c1cccs1)N1N=C(c2ccccc2)CC1c1ccccc1` (stereo not drawn) registered a z-score of -0.101.

In turn, `COc1ccc(C(=O)NCc2ccccc2)cc1Br` registered a z-score of -0.234.

The compound `CCOC(=O)c1cc2c(nc1N)CC(C)(C)OC2` registered a z-score of -0.353.

`CCC(C)(C)n1nnnc1CN1CCN(c2nc3cc(OC)ccc3cc2C#N)CC1` returned a z-score of -1.2.

Take `COC(=O)C1=C(C)N(CC(C)C)C(=O)/C1=C\c1cccs1`: the z-score is -0.236.

Consider `O=C1c2cccc3cccc(c23)C(=O)N1OS(=O)(=O)c1ccc(Cl)cc1`, for which the z-score is 0.123.

In turn, `CN(C(=O)c1ccccn1)c1nnc(-c2ccncc2)s1` gave a z-score of -0.931.

Take `Cc1nnc(SCC(=O)NN2C(=O)NC3(CCCCC3)C2=O)s1`: the z-score is -0.0833.

`O=C(NC(=S)Nc1ccc(N2CCCC2)cc1)c1ccccc1[N+](=O)[O-]` showed a z-score of 0.0592.

Regarding `CCC(c1nnnn1C(C)(C)C)N(Cc1ccco1)Cc1cc2cccc(C)c2[nH]c1=O` (stereo not drawn), the z-score was 0.737.

As for `COc1ccc(-c2nc(N)n[nH]2)cc1`, the z-score is -0.101.

In turn, `COc1ccc(N(C)S(=O)(=O)c2c(C)[nH]c(=O)[nH]c2=O)cc1` displayed a z-score of 0.02.

Take `O=C(c1cc(-c2ccccc2)on1)N1CCN(C(=O)c2ccco2)CC1`: the z-score was 2.21.

For the compound `Cc1ccc(NC(=O)COC(=O)C2CC2C)c(S(=O)(=O)N2CCCCC2)c1` (stereo not drawn), the z-score amounted to 2.07.

In turn, `CCOC(=O)N1CCC(N2C(=O)c3ccccc3C2Nc2ccccc2)CC1` (stereo not drawn) displayed a z-score of -0.126.

Consider `Cc1cccc(N2CCN(C(=O)COc3ccc4c(c3)CCC4)CC2)c1C`, for which the z-score is -0.161.

The compound `Cc1cc(NC(=O)c2ccc(C)s2)n(-c2ccccc2)n1` gave a z-score of 0.239.

As for `CCOc1ccccc1CN(Cc1ccco1)S(=O)(=O)c1ccc(-n2cnnn2)c(OC)c1`, the z-score is 0.115.

Take `O=C(OC(C(=O)NC1CCCCC1)c1ccccc1)c1ccco1` (stereo not drawn): the z-score was -0.0658.

As for `O=C1NC(=S)S/C1=C/c1ccc(N2CCOCC2)o1`, the z-score was 0.253.

With `COc1ccc(Nc2ncnc3c2cnn3Cc2ccccc2)cc1OC`, the z-score was -0.181.

In turn, `CCN(c1ccccc1)S(=O)(=O)c1cc(C(=O)Nc2ccccc2Cl)ccc1F` displayed a z-score of 2.19.

`CCCCC1=C([O-])C2N=CC=CC2=[N+](c2ccccn2)C1=O` (stereo not drawn): the z-score was -0.104.

Compound `CC1(C)Cc2nc(NCCCO)c(C#N)cc2CO1` registered a z-score of 2.93.

On to `CCSc1nnc(NC(=O)NC(CC)(C(F)(F)F)C(F)(F)F)s1`, for which the z-score was 3.86 (active).

In turn, `N=c1c2c(-c3ccccc3)c(-c3ccccc3)n(Cc3ccccc3)c2ncn1CCO` yielded a z-score of 0.392.

As for `CCN1C(=O)c2cccc3cccc1c23`, the z-score amounted to -0.389.

As for `O=C(c1ccccc1)c1ccc(OCCCN2CCCCC2)cc1`, the z-score is 1.54.

In turn, `C=CCn1c(-c2ccccc2)c[nH]c1=S` registered a z-score of 0.229.

`Cc1ccccc1C(=O)NNC(=S)Nc1cccc(C(F)(F)F)c1` had a z-score of -0.0547.

In the case of `O=C(Cc1cccs1)NNC(=S)NC(=O)c1ccccc1`, the z-score is 0.646.

In turn, `O=C(NCc1cccs1)c1cc(-c2cccc(Cl)c2)on1` came in with a z-score of -1.01.

Compound `Cc1ccc(-c2nc3ccccc3o2)cc1NC(=S)NC(=O)/C=C/c1ccco1` yielded a z-score of 0.0248.

`Cc1cc2ccccc2n2c(SCC(=O)N3CCc4ccccc4C3)nnc12` displayed a z-score of 0.115.

On to `Cc1cccc(N(CC(=O)Nc2ccccc2F)S(C)(=O)=O)c1`, for which the z-score was -0.443.

Compound `Cc1ccn2c(C(=O)N/N=C/c3ccc(CNC(=O)C(=O)Nc4ccc(C)c(C)c4)o3)c(C)nc2c1` registered a z-score of 0.623.

In the case of `Cc1cccc(NC(=O)c2cc3ccccc3o2)c1`, the z-score was -1.37.

`COc1ccc(CC(=O)Nc2cc(=O)n(C)c(=O)n2C)cc1` had a z-score of 2.78.

The compound `Cc1ccc(CNc2oc(-c3ccco3)nc2C#N)cc1` came in with a z-score of -0.32.

In the case of `Cc1nc(SCC(=O)NCc2ccco2)c2c(C)c(C)sc2n1`, the z-score is -0.0392.

Regarding `CCn1c(-c2cc(-c3ccc(OC(C)C)cc3)nc3ccccc23)n[nH]c1=S`, the z-score is 1.25.

In turn, `COc1ccc(/C=C2\SC(=O)NC2=S)cc1OC` had a z-score of 2.05.

On to `CC(=O)Nc1ccc(Oc2nc(C)cc(C)n2)cc1`, for which the z-score is 0.187.

The compound `O=C(O)Cc1c(O)ccc2ccccc12` showed a z-score of -0.0548.

In turn, `COC(=O)c1ccccc1NC(=O)CN(c1ccccc1)S(=O)(=O)N(C)C` gave a z-score of -1.07.

`COC(=O)c1ccc(OC(=O)c2ccco2)cc1`: the z-score is 0.696.

`CCn1cc(C(=O)O)c(=O)c2cc(F)c(N/N=C/c3ccccc3)cc21` showed a z-score of -0.559.

With `Cc1ccsc1/C=N/n1c(C2CCCCC2)n[nH]c1=S`, the z-score came out at 0.383.

For `COc1cccc2c1OC[C@@H](CO)[C@H]2N(C)C(=O)Nc1ccc(Cl)cc1Cl`, the z-score is 0.0803.

For the compound `CSc1nc(N(C)C)nc(N2CC(=O)N(CCNS(=O)(=O)c3ccc(C)cc3)C2=N)n1`, the z-score is -0.172.

`CCCCC(=O)Nc1ccccc1C(=O)N1CCOCC1` yielded a z-score of 0.0261.

`O=C(Nc1ccc2oc(=O)ccc2c1)c1cc2ccccc2o1` returned a z-score of -1.25.

Turning to `CC(Oc1ccc(Cl)cc1Cl)C(=O)NC(=S)N1CCc2ccccc21` (stereo not drawn), the z-score was 12.9 (active).

As to `CC1(C)CNC(=O)C=C(c2ccccc2)C1`, the z-score is -0.176.

Turning to `O=C(NCC1CCCO1)C1CC1(c1ccccc1)c1ccccc1` (stereo not drawn), the z-score is 1.76.

Regarding `O=C(CN1CCc2ccccc21)NC(=O)NCc1ccco1`, the z-score was 0.562.

Consider `Cc1nn(-c2ccccc2)c(N2CCCC2)c1/C=N/NC(=S)Nc1ccccc1C(F)(F)F`, for which the z-score was 0.583.

`Cc1cc(N2CCOCC2)nc(NCc2ccccc2)n1` returned a z-score of -0.0745.

`Cc1c(C(=O)NCc2cccnc2)oc2ccc(S(=O)(=O)N3CCCCC3)cc12` returned a z-score of 1.3.

Consider `S=C1NC(c2ccccc2)N2C(=S)NC(c3ccccc3)N12` (stereo not drawn), for which the z-score is -1.08.

Take `Cc1ccccc1C(=O)NC(=S)NCCc1ccccc1`: the z-score is 6.68 (active).

Regarding `O=C(Nc1nnc(-c2cccs2)o1)c1ccco1`, the z-score was -0.203.

Take `Cc1ccc(CN=C2Nc3ccccc3CS2)cc1`: the z-score was found to be -0.225.

Regarding `Cc1c(N2C(=O)CS/C2=N\N=C\c2ccccc2O)c(=O)n(-c2ccccc2)n1C`, the z-score was 3.28 (active).

As to `CCOc1ccc(S(=O)(=O)N(CC(=O)Nc2cc(C)on2)Cc2ccccc2Cl)cc1`, the z-score was determined as -1.72.

Compound `N#CCCN(Cc1ccccc1)C(=S)Nc1ccccc1` had a z-score of -0.262.

Take `COc1ccc(CNC(=O)c2ccc(-c3ccccc3)cc2)cc1`: the z-score is -0.113.

The compound `COc1cccc(N2CCN(CC(=O)C34CC5CC(CC(C5)C3)C4)CC2)c1` came in with a z-score of 0.0526.

`CC1(C)CC(=O)c2cn3nc(C(F)(F)F)nc3nc2C1` had a z-score of -0.129.

The compound `COC(=O)c1c(NC(=O)CN2CCN(S(=O)(=O)c3ccccc3)CC2)sc2c1CCC(C)C2` (stereo not drawn) gave a z-score of -0.486.

Regarding `COc1ccc(C(CCNCc2ccccc2)c2ccc(F)cc2)cc1` (stereo not drawn), the z-score was 1.8.

`Cc1cc(C)nc(Sc2ccc(/C=C(\C#N)C(=O)Nc3ccccc3)o2)n1` had a z-score of -0.125.

As to `CCCN(CCC)S(=O)(=O)c1ccc(C(=O)Nc2nnc(-c3cccc(OC)c3)o2)cc1`, the z-score was 3.65 (active).

The compound `COc1ccc(OC)c(-c2cc(C(=O)Nc3c(C)nn(Cc4ccccc4Cl)c3C)no2)c1` gave a z-score of -0.834.

In turn, `Cc1c(NC(=O)C(C)OC(=O)c2cc(Cl)nc(Cl)c2)c(=O)n(-c2ccccc2)n1C` (stereo not drawn) gave a z-score of 0.0979.

Regarding `C=CCN(C(C)=O)C1CC(=O)N(c2ccc(OCCC)cc2)C1=O` (stereo not drawn), the z-score stood at -0.00882.

The compound `CCN(CCCNC(=O)CCNC(=O)Cn1ccc2ccccc2c1=O)c1ccccc1` returned a z-score of -0.46.

On to `CCCCc1ccc(-c2nc(N)n[nH]2)cc1`, for which the z-score was 2.99.

Compound `CCOC(=O)c1cc2c(nc1NC(=S)NCc1ccccc1)CCCC2` had a z-score of 2.16.

Take `CSc1cccc(NC(=O)CN(c2cccc(C)c2)S(C)(=O)=O)c1`: the z-score is 0.00929.

For `O=C(NC(=S)Nc1ccccc1)c1cc(-c2ccccc2)nc2ccccc12`, the z-score is 9.35 (active).

Take `Cc1cc([N+](=O)[O-])ccc1NC(=O)Cc1ccc(F)cc1`: the z-score is -0.108.

`COCCCNC(=O)/C(=C\c1cccn1C)NC(=O)c1cccs1` came in with a z-score of 0.0671.

For the compound `O=C(CN1CCN(Cc2ccccc2)CC1)Nc1cccc(C(F)(F)F)c1`, the z-score is 7.94 (active).

With `C=CCn1c(=S)[nH]c2ccccc2c1=O`, the z-score was 13.6 (active).

Consider `COC(=O)CNC(=O)CN1C(=O)N(c2ccc(Cl)cc2)C(N(O)C(=O)Nc2ccc(Cl)cc2)C1(C)C` (stereo not drawn), for which the z-score was 0.0314.

As for `O=C(COc1c(Br)cc(Br)c2cccnc12)N1CCc2ccccc2C1`, the z-score was 3.14 (active).

On to `O=C(CSc1cn(Cc2ccccc2)c2ccccc12)Nc1nccs1`, for which the z-score is -0.121.

Take `CC(C)(NC(=O)N1CCOCC1)c1cccc(C(C)(C)NC(=O)N2CCOCC2)c1`: the z-score is -0.126.

Turning to `CCC1(C)Cc2c(sc3[nH]c(=S)n(Cc4ccccc4)c(=O)c23)CO1` (stereo not drawn), the z-score was 8.14 (active).

`COC(=O)c1ccccc1NC(=O)c1ccc(COc2ccc3c(c2)CCC3)cc1` showed a z-score of -0.271.

In the case of `COc1cccc(C(=O)Nc2ccccc2N2CCOCC2)c1`, the z-score was found to be 0.0601.

Compound `Cn1c(C(=O)NCCCN2CCCC2=O)cc2c(=O)n(C)c3ccccc3c21` returned a z-score of -0.963.

Regarding `O=C(NC(=S)N1CCN(c2ccc(C(F)(F)F)cc2[N+](=O)[O-])CC1)c1cccs1`, the z-score was 8.9 (active).

`CC1CCN(c2c([N+](=O)[O-])c(=O)n(-c3ccccc3)c3ccccc23)CC1` displayed a z-score of 0.00884.

The compound `Cc1cccc(NC(=O)CSc2nnc([C@@H]3CCCN3C(=O)OC(C)(C)C)o2)c1C` had a z-score of 1.54.

For the origin of these results see PubChem BioAssay AID488969 (Vanderbilt High Throughput Screening Facility, 2010).
